Structures are written as SMILES. Among all 69,000 compounds or so, about 8,600 (12%) showed an effect of 50% or more. The full list was thinned out, with strong results kept by preference.

This is an account of results in ChEMBL document CHEMBL4513216, “Probing the Open Global Health Chemical Diversity Library for Multistage-Active Starting Points for Next-Generation Antimalarials” (ACS Infect Dis, 2020).

The experiment deals with Plasmodium berghei. In words: Screen against P. berghei liver stage (PbLuc), transformed with Luciferase, at 10uM. The class given is functional, HepG2. As to conditions: tested at 10 uM.
Turning to `Fc1ccccc1Cc1noc(CN2CC[C@@H]3CCCC[C@H]3C2)n1`, the INHIBITION is given as 38.4%. Then `CC(C)n1cc(C(=O)NC2CCS(=O)(=O)C2)c2ccccc2c1=O` (stereo not given), with 11.1%; and `COCCCC1(C(=O)O)CCCN(Cc2ccccc2C)C1` (stereo not given), with 14.9%. Then `CN(C)c1ncnc2c1CCN(C(=O)c1sccc1S(N)(=O)=O)C2`, with -9.18%; and `CN(C(=O)c1cccc(NCC(=O)O)c1)C(C1CC1)C1CC1`, with 44.8%; and `COc1ccc(OCCNCCn2cccn2)cc1`, with 0.932%. On to `Cc1nc(O)cc(C2(C)CCCNC2)n1` (stereo not given), for which the INHIBITION is recorded as 1.4%.

Consider `CCC(C)[C@H](NC(=O)c1cc(F)ccc1-n1cnnn1)C(=O)OC` (stereo not given in full), for which the INHIBITION turned out to be 46.1%. For `N#CC1(c2ccccc2)CCN(C(=O)C2CCCN(CC(N)=O)C2)CC1` (stereo not given), the INHIBITION is listed as 61%. Turning to `CNCc1cn(C2CCN(C(=O)NCc3ccco3)CC2)nn1`, the INHIBITION worked out at 71.2%. Then `Cc1nnc(CN2C[C@@H]3CC[C@H]2CN(C2Cc4ccccc4C2)C3)o1`, with 66.1%; and `O=C(NC1CCCCC1)N1CCC(n2cc3[nH]cccc-3c2=O)CC1`, with 36.5%.

As to `CCOc1cccc(CNC2CCCN(Cc3noc(C)n3)C2)c1` (stereo not given), the INHIBITION was 47%. Then `O=C(c1ccccc1)N1CCN(C2CCc3ccc(F)cc32)CC1` (stereo not given), with 49.4%; and `N#CC1(c2ccccc2)CCN(C(=O)CN2C(=O)CCNC2=O)CC1`, with 30.1%; and `O=C(NCCn1ccnc1)N1CCN(Cc2ccco2)CC1`, with -37.7%. Then `CC(C)c1cc(C(=O)N2CCCC(c3cc(=O)nc4n3CCC4)C2)no1` (stereo not given), with 18.4%; and `Cc1ccc(CN2C[C@@H]3COC[C@H](NS(C)(=O)=O)[C@@H]3C2)s1`, with -1.36%; and `CN(C)c1ncc(CNC2CC(=O)N(CCc3cccc(Cl)c3)C2)s1` (stereo not given), with 53.9%. Regarding `CCO[C@H]1CC[C@H]2[C@H]1OCCN2CCOCc1ccccc1`, the INHIBITION was 4.98%.

Take `COC[C@]1(O)CCN(c2cc(OC)ncn2)CC1(C)C`: the INHIBITION is given as -31.7%. Then `COc1ccc(OCCCNCCn2cccn2)cc1`, with 64.7%.

Take `CCOCc1ccc(CNc2nc(OC)ncc2Cl)cc1`: the INHIBITION is recorded as 35.4%. Then `COC(=O)c1sccc1S(=O)(=O)N1CCC(Oc2cccc(C)n2)CC1`, with 21.8%; and `CN(C)C(=O)C1CCCN1CCCNC(=O)c1ccccc1Cl` (stereo not given), with 42.5%; and `NC(=O)c1nc2c(s1)CCN(C(=O)Nc1cccc(Cl)c1)CC2`, with 80.2%.

For `CN(C)C(CNC(=O)OCC(F)(F)F)c1ccsc1` (stereo not given), the INHIBITION is reported as 44.3%. Then `N#Cc1ccc(Cl)cc1N1CCC(OC2CCOCC2)CC1`, with 35.2%. As for `CC(C)CCS(=O)(=O)N1CCCC(c2nncn2C(C)C)C1` (stereo not given), the INHIBITION is on record as 44.9%.

On to `Fc1cnc(N2CCOC3(CCN(Cc4cccs4)CC3)C2)nc1`, for which the INHIBITION is 48.4%. Consider `CCC1CCCCN1C(=O)CCn1cnc2sccc2c1=O` (stereo not given), for which the INHIBITION turned out to be 25.4%. Then `CNc1nc(C(=O)N2C[C@@H]3CC[C@H]2CN(S(C)(=O)=O)C3)cs1`, with 7.1%. As for `Cc1cnn(CC2CCCN2C(=O)c2ccc3c(c2)nnn3C)c1` (stereo not given), the INHIBITION worked out at 23.2%. Then `O=C(CCN1CCCC1=O)Nc1cnn(-c2ccccc2Cl)c1`, with -46.4%. Then `O=C(NCCc1cc(N2CCOCC2)nc(N2CCCC2)n1)C1CC1`, with 15.548%.

In the case of `O=C(NCC1COCc2c(-c3ccncc3)nnn2C1)[C@H]1CCCO1` (stereo not given in full), the INHIBITION is reported as -34.6%. Then `COCCn1ccc2c(C(=O)NC3CN4CCC3CC4)cccc21` (stereo not given), with 63.8%. As for `CC[C@H](C)[C@H](NC(=O)c1ccccc1-n1cnnn1)C(=O)OC`, the INHIBITION is recorded as -14.2%. In the case of `NC(=O)NC(=O)CNc1cccc(C(=O)c2ccccc2)c1`, the INHIBITION was determined as 0.0459%. Then `CC[C@H](C)[C@@H](CO)NC(C)Cc1ccc(F)cc1` (stereo not given in full), with 8.24%; and `Cc1nc(C2CCCNC2)cc(N2CCc3nc(N)sc3C2)n1` (stereo not given), with 53.6%. In the case of `CCC(C(=O)NCCc1ccn(-c2ccccc2)n1)N1CCCC1=O` (stereo not given), the INHIBITION was -21%. Then `O=C(c1ccco1)N1CCC(n2cc(-c3ccsc3)nn2)CC1`, with 31.2%; and `COc1c(NS(=O)(=O)c2ccc(C)c(C)c2)c(C)nn1C`, with 51.1%; and `CC1(C)CN(C(=O)Nc2ccc(Cn3cccn3)cc2)CCO1`, with 49.9%. Then `COc1cccc(C(C)Nc2ncnc3c2NC(=O)CN3)c1` (stereo not given), with 45.8%; and `CCn1cc(C(=O)NC2CCN(S(C)(=O)=O)CC2)c2ccccc21`, with 2.37%. Then `Cn1cnc(S(=O)(=O)N2CCCCc3ccccc32)c1`, with -0.613%; and `O=C(c1ccccc1)N1CCOC2(CCN(Cc3cccs3)CC2)C1`, with -11%. Consider `c1ccc(-c2noc3c2CN(CC2CC2)CC3)cc1`, for which the INHIBITION worked out at 2.3%. Then `Cc1cccc(N2CCN(C(=O)CC3(O)CCCC3)C(C)C2)n1` (stereo not given), with -24.2%; and `COCCn1cncc1Cn1ncc2ccccc2c1=O`, with 13%.

For the compound `Cn1cc(CN2C[C@@H]3CCCO[C@@H]3[C@H](N3CCCC3=O)C2)cn1`, the INHIBITION worked out at -3.51%. Then `COC(C)c1cccc(NCc2cccs2)c1` (stereo not given), with 50.1%; and `NC(=O)CN1CCCC(C(=O)N2CCC(O)(Cc3ccccc3)CC2)C1` (stereo not given), with 8.07%.
